From PubChem
SW480 rereplic – A quantitative high throughput screen for small molecules that induce DNA re-replication in SW480 colon adenocarcinoma cells; SW480 DNA re-replication, Hoechst DNA content imaging, 48 h; Potency, µM (titrated, usually from 46.1 µM), without a hit: at the highest dose re-replication activation, hits mostly activators; 1.8% of 340,000 active; AID 624297, 2012; further: % of control where 0% means no effect; nearly all actives have a fitted effect of over 55% in size
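Cells (250 per well) received 23 nL compound or DMSO by pin tool and were kept 48 hr at 37 C, 5% CO2. Nuclei were then stained with Hoechst for 40 min and scanned for DNA content.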
HT1080NT lethal – qHTS for induction of synthetic lethality in tumor cells producing 2HG: qHTS for the HT-1080-NT fibrosarcoma cell line | 1.6% of 360,000 active | HT-1080-NT fibrosarcoma viability, CellTiter-Glo ATP luminescence, 48 h | Potency, µM (highest dose often 46.1 µM), without a hit: at the top dose activity, negative = less viability, most hits filed as cytotoxic | AID 686970, 2013;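 further: NT is the 2HG producing partner of a matched IDH1 knockdown line; 0% = DMSO-treated cells and -100% = media-only wells without cells; nearly all actives have a fitted effect of over 55% in size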
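Viability by CellTiter-Glo luminescence after 48 h compound exposure at 37C of HT-1080-NT cells (750/well, RPMI, 5% FBS). % activity scaled between DMSO wells and medium-only wells, then curve-fitted and categorized by curve class.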
MCF10A rereplic – A quantitative high throughput screen for small molecules that induce DNA re-replication in MCF 10a normal breast cells. Potency, µM (titrated, usually from 46.1 µM), inactives show at the highest dose activity, positive = re-replication, actives largely listed as activators. 2.9% of 350,000 active. MCF 10A DNA re-replication, Hoechst nuclear intensity, 48 h. AID 624296, 2012; further: % of control where 0% means no effect; nearly all actives have a fitted effect of over 50% in size
HT1080 IDH1KD tx – qHTS for induction of synthetic lethality in tumor cells producing 2HG: qHTS for the HT-1080-IDH1KD cell line; HT-1080 IDH1 knockdown viability, ATP luminescence, 48 h; Potency, µM (top dose mostly 46.1 µM), inactives show at the highest dose activity, negative = toxicity, actives largely listed as cytotoxic; 2% of 360,000 active;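 further: 0% = DMSO wells and -100% = cell-free medium wells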
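IDH1KD HT-1080 cells, 750/well, RPMI + 5% FBS; compound pinned after 2 h settling; 48 h, 37 °C; CellTiter-Glo luminescence; % activity normalised to DMSO and no-cell wells; curves fitted, classed by r2 and efficacy.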
KB-V1 MDR tox – qHTS assay for MDR1-selective chemotherapeutics: Primary screen using the drug-selected MDR subline cells KB-V1 | KB-V1 MDR cells viability, CellTiter-Glo, 72 h | Potency, µM (titrated, usually from 46.1 µM), actives largely listed as cytotoxic | 3.4% of 400,000 active; further: on the % scale 0 is the no-effect control and ±100 the full control effect; nearly all actives have a fitted effect of over 60% in size
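Cytotoxicity toward P-gp-expressing KB-V1 cells was determined as loss of CellTiter-Glo luminescence after 72 h at 37 degrees C. Compounds were tested in quantitative HTS format across a concentration range, with curves fitted to normalized data.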
KB-3-1 tox – qHTS assay for MDR1-selective chemotherapeutics: Primary screen using the parental adenocarcinoma cell KB-3-1 | Potency, µM (titrated, usually from 46.1 µM), most hits filed as cytotoxic | AID 1347075, 2019 | 1.4% of 400,000 active | KB-3-1 viability, CellTiter-Glo ATP luminescence, 72 h; further: on the % scale 0 is the no-effect control and ±100 the full control effect; nearly all actives have a fitted effect of over 60% in size
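Screening of KB-3-1 cells (DMEM, 10% FBS, phenol-red free) ran from lowest to highest compound concentration; after 72 h at 37 °C viability was read luminescently and curves fitted.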
An asterisk follows results filed as active; i = inactive; ? = inconclusive; nt = no result given; [ ] = dose if it differs, or a comment. Most compounds without a hit are left out; they make up all but 7.9% or so of the library. The call rests on the fitted dose curve; in most records, active means well fitted curve in the direction sought with a large enough effect; inconclusive means small, poorly fitted or top-dose-only effect, or another doubt; inactive means no such curve, though single readings can be large; an effect the other way counts as inactive or inconclusive. Potency means the concentration at half of the fitted maximal effect.

SMILES | SW480 rereplic | HT1080NT lethal | MCF10A rereplic | HT1080 IDH1KD tx | KB-V1 MDR tox | KB-3-1 tox
COc1ccc(OC)c(CCNC(=O)C(C)n2nc(C)c3c(C)n(-c4ccc(C)cc4)nc3c2=O)c1 (stereo not given) | -5.2% | -16.6% | 3.2% | 20.6µM* | i | ?
Cn1c(=O)cc(OCC(=O)NCc2ccc(F)cc2Cl)c2ccccc21 | nt | nt | nt | nt | i | i
Cc1cccc(-n2c(N)c(C(=O)NCCN3CCOCC3)c3nc4ccccc4nc32)c1 | ? | ? | 20.6µM* | ? | i | i
COc1ccc(NC(=O)Cn2c(=O)n(Cc3ccccc3Cl)c(=O)c3cc(OC)c(OC)cc32)cc1OC | nt | nt | nt | nt | i | i
O=C(NCC1CCCN1S(=O)(=O)c1cccs1)c1cccc(Cl)c1 (stereo not given) | 2.91µM* | -16.7% | 8.3% | -18.1% | ? | i
CCCCN(CC)CCCNC(=O)c1cc2c(=O)n(C)c3ccccc3c2n1C | 10.9% | -4.9% | ? | -20.7% | i | 16.4µM*
Nc1[nH]c(C(=O)c2ccccc2)c(-c2ccccc2Br)c1C(=O)NCc1ccc(-c2ccccc2)cc1 | nt | 15.5% | nt | 2.6% | ? | i
CCN(CC)S(=O)(=O)c1cc(NC(=O)c2cc([N+](=O)[O-])ccc2N2CCOCC2)ccc1C | 6.5% | -14.3% | -3.4% | -15.4% | ? | ?
CSc1nc(N2CCOCC2)nc2ccc(C)cc12 | ? | 13.7% | 20.6µM* | 6.3% | i | i
CCOc1ccc(OCC)c(NC(=O)C2CCN(c3ncccn3)CC2)c1 | 4.5% | 1.6% | -3.5% | -3.1% | 9.2µM* | i
O=S(=O)(Nc1nc2ccccc2s1)c1cnc(Cl)c(Br)c1 | -10.3% | -12.7% | ? | 2.0% | i | i
COc1ccc(/C(C)=N/NC(=O)c2cc(-c3cccnc3)nc3ccccc23)cc1 | -3.5% | 9.1% | -1.6% | 8.5% | i | i
Cc1cc(Cl)c(S(=O)(=O)N2CCCCCC2)cc1OCC(=O)NC1CCCCC1 | -5.6% | -3.5% | 0.1% | 2.2% | i | i
Oc1ccccc1-c1cc(-c2ccccc2)n[nH]1 | ? | 5.1% | -33.0% | 0.9% | i | i
NC(=O)c1ccc(NC(=O)COC(=O)/C=C/c2cn(-c3ccccc3)nc2-c2cccnc2)cc1 | 5.17µM* | -19.9% | -2.6% | -26.0% | i | i
Cc1ccc(OCCn2c(C3CC(=O)N(Cc4ccccc4)C3)nc3ccccc32)cc1 (stereo not given) | 0.7% | -22.7% | 11.6µM* | -22.1% | i | ?
CC(NC(=O)c1cc(F)c(F)c(F)c1F)c1ccc(-n2ccnc2)cc1 (stereo not given) | -3.1% | -12.1% | 4.5% | -6.3% | i | i
COC(=O)C1CCN(S(=O)(=O)CCNC(=O)c2ccccc2)CC1 | nt | 0.1% | nt | 10.0% | i | i
Cn1nnnc1Sc1ncnc2scc(-c3cccc(F)c3)c12 | 4.2% | nt | ? | nt | i | i
O=c1[nH]c2cccc(Cl)c2n(CCNc2ncc(C(F)(F)F)cc2Cl)c1=O | 10.0% | 23.1µM* | ? | ? | ? | ?
Cc1ccc(/C=C2\S/C(=N/S(=O)(=O)c3cccs3)NC2=O)cc1 | -35.0% | 21.8% | 0.0% | 0.3% | i | i
C[n+]1c2n(c3ccccc31)N=C(c1cc(C(C)(C)C)c(O)c(C(C)(C)C)c1)CS2 | ? | 23.1µM* | 16.4µM* | 7.31µM* | i | 4.11µM*
CC1CCN(S(=O)(=O)c2ccc3c(c2)N(CC(=O)NCC(C)c2ccccc2)C(=O)CO3)CC1 (stereo not given) | nt | nt | nt | nt | ? | i
COc1ccccc1C(CC(=O)Nc1ccc(C)c(C)c1)c1ccc(OC(C)C)cc1 (stereo not given) | ? | ? | -14.7% | ? | i | i
COc1ccc(Cl)cc1NC(=S)N(CCCN1CCOCC1)Cc1cn(C)c2ccccc12 | 23.1µM* | ? | ? | -22.5% | i | ?
SMILES | SW480 rereplic | HT1080NT lethal | MCF10A rereplic | HT1080 IDH1KD tx | KB-V1 MDR tox | KB-3-1 tox
CC(C)c1ccc(CNc2nc(-c3ccco3)nn2C(=O)c2ccc([N+](=O)[O-])cc2)cc1 | nt | nt | nt | nt | i | i
CCc1ccc(NC(=O)c2ccc3c(=O)n4c(nc3c2)CCCCC4)cc1 | 16.4% | -0.8% | 14.6% | -0.4% | i | ?
Cc1ccnc(N2C3CCC2CC(O)(c2ccccc2)C3)n1 (stereo not given) | 9.0% | 4.5% | -19.2%[9.22 µM] | 2.1% | i | i
CCOC(=O)c1ccc(N2C(=O)c3n[nH]c(-c4cccs4)c3C2c2ccc(OC)cc2OC)cc1 (stereo not given) | nt | nt | nt | nt | 25.9µM* | ?
COC(=O)c1ccccc1NC(=O)Cn1cnc2c(cnn2-c2ccccc2)c1=O | -5.2% | 18.5% | -6.8% | 4.2% | 6.51µM* | i
CCOc1ccccc1NC(=O)CSc1nc2c(c(=O)[nH]1)CCC2 | nt | nt | nt | nt | i | i
CC#CC[N+](C)(C)CCCCCCCCCCCC | ? | 23.1µM* | ? | 23.1µM* | i | ?
O=c1c2cc(NC(=S)N3CCCCC3)ccc2nc2n1CCCCC2 | -22.2% | -1.8% | 7.1% | -7.8% | i | i
NC(CSC(c1ccccc1)(c1ccccc1)c1ccc2c(c1)OCO2)C(=O)O (stereo not given) | nt | 11.6µM* | nt | 18.4µM* | i | i
Fc1ccc(-c2nn3c(C4COc5ccccc5O4)nnc3s2)cc1 (stereo not given) | 0.4% | 2.0% | 0.1% | 2.8% | ? | i
CCOc1ccc(S(=O)(=O)N(CC)CC)cc1N | -64.2% | 2.0% | 3.5% | -7.0% | i | i
